Hit rate of the full screen: of about 340,000 compounds, about 1,800 (0.53%) were called active. This is one part of a sample in which actives are shown more often than they occur. Unmarked numbers belong to inactive results.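 The calls were made as follows: active = activation over 3 SD above normal in the single-dose calcium agonist read (cut at about 30% in these data); inactive = the rest.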

D(2) dopamine receptor (Homo sapiens), sequence (P14416 whole entry, looked up): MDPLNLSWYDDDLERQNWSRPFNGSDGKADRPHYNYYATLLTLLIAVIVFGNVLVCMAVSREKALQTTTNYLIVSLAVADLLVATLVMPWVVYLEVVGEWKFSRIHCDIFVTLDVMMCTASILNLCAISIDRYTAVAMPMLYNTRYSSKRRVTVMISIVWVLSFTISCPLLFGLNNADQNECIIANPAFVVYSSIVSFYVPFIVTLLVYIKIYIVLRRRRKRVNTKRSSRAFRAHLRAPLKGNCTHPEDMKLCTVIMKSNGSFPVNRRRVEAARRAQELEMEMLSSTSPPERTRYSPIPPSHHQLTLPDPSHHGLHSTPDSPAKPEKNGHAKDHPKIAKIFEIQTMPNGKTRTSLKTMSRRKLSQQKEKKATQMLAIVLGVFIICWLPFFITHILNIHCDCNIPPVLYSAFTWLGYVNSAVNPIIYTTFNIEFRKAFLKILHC

This assay concerns the target D(2) dopamine receptor (Homo sapiens) (UniProt P14416). The experiment in a line: HTS Assay for Allosteric Agonists of the Human D2 Dopamine Receptor: Primary Screen for Agonists. Also: 0% is about no effect. The note with it: HEK293 T-REx D2 cells, calcium flux agonist mode; at 2 µM; active compounds read high. The essentials:
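Tetracycline-induced HEK293 Trex cells with D2 receptor force-coupled to calcium signaling, plated overnight at 30 C and loaded with no-wash calcium dye. Calcium flux read kinetically for 180 s after compound addition; responses flag agonists.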
Consider `COc1ccccc1CN1CCC(CNC(=O)c2cnn(-c3cccc(Cl)c3)c2C2CCN(C(=O)OC(C)(C)C)CC2)CC1`, for which the activation is 1.52%.

On to `Cc1ccccc1-n1c(C)cc(/C=C2\NC(=O)NC2=O)c1C`, for which the activation was -0.336%. The value for `CC(CCc1ccc(O)cc1)NCc1ccc(Cl)cc1Cl` (centres undefined) was 32.8% (active); that for `O=C(Cc1ccc(Br)cc1)N1CCN(c2ccccn2)CC1` was 0.551%. In the case of `CNCC(O)CN1CCN(c2ccccc2OC)CC1` (centres undefined), the activation is 0.328%. The value for `Cc1ccc(NC(=O)Cn2nnc3sc4c(c3c2=O)CCC(C)C4)cc1` (centres undefined) was 0.94%.

On to `CC1CCN(S(=O)(=O)c2ccc3c(c2)N(CC(=O)NCc2ccccc2Cl)C(=O)CO3)CC1`, for which the activation was -0.934%. As for `COc1cc(OC)cc(C(=O)N[C@H](C(=O)OCC(=O)NC(C)c2ccccc2)C(C)C)c1` (some centres undefined), the activation was 32.6% (active). As to `CCOC(=O)C1CCCN(C(=O)c2ccc3c(c2)sc2nc(-c4ccc(CC)cc4)cn23)C1` (centres undefined), the activation is 4.91%. In the case of `O=C(c1cccs1)N1CCN(Cc2ccc3c(c2)OCO3)CC1`, the activation was 84.2% (active). Then `O=C(c1c(F)cccc1Cl)N1CCN(c2ccccn2)CC1`, with -0.0487%. Consider `COc1ccc(CCNC(=O)c2cc3cccc4c3n2CC(C)S4)c(OC)c1OC` (centres undefined), for which the activation is -0.932%. Then `CCN(CC)c1ccc(NC(=O)CN2CCN(c3ccccn3)CC2)cc1`, with 26.5%; and `COc1ccccc1OCC(=O)Nc1nnc2n1CCS2`, with -1.11%; and `CN1C(=O)c2[nH]nc(-c3ccc(F)cc3)c2C1c1ccccn1` (centres undefined), with 1.23%. For the compound `CCC1=Nc2cc(C(=O)NCC(C)c3ccccc3)ccc2Sc2ccc(C)cc21` (centres undefined), the activation is -0.272%.

On to `Cc1cc(F)ccc1NC1(c2ccccc2)C(=O)c2ccccc2C1=O`, for which the activation was -1.91%. For `Cc1cc(C)cc(NC(=O)CSc2oc(-c3ccccc3)nc2S(=O)(=O)c2ccc(Cl)cc2)c1`, the activation is -0.364%. Regarding `Cc1ccc(Cl)cc1NC(=O)/C(C#N)=C\c1cn(Cc2ccc(F)cc2)c2ccccc12`, the activation was 0.348%. Regarding `O=C(c1ccco1)N1CCN(Cc2cccc(C(F)(F)F)c2)CC1`, the activation is 59.9% (active).

For the compound `CCCCCC(=O)NC(=S)NNC(=O)c1ccc([N+](=O)[O-])cc1`, the activation was 2.53%. Then `Cc1ccccc1N1CCN(CCCOc2ccc3c(C)cc(=O)oc3c2)CC1`, with 80.1% (active). Consider `O=C(COc1coc(CN2CCN(c3ccccc3)CC2)cc1=O)Nc1ccccc1F`, for which the activation was 45.8% (active).

As to `COc1cc2[nH]c(=S)n(CCN3CCCCC3C)c(=O)c2cc1OC` (centres undefined), the activation was 1.14%. Consider `CCOc1ccc(NC(=O)Cn2cc(C(=O)c3ccc(C)cc3)c(=O)c3cc4c(cc32)OCCO4)cc1`, for which the activation is -0.524%. For `c1ccc(-c2ccc(OCCN3CCOCC3)cc2)cc1`, the activation is 0.22%. The value for `Cc1ccc(OCC(O)CN2CCN(CC(O)COc3ccc(C)cc3Cl)CC2)c(Cl)c1` (centres undefined) was 0.53%; that for `COc1cccc(CNC(=O)c2cc(=O)[nH]c3ccc(S(=O)(=O)N4CCCCC4)cc23)c1` was 0.436%; that for `CN(C)C(=O)c1nc2ccc(Cl)cn2c1CN1CCN(c2ncccn2)CC1` was 5.69%. The value for `CCS(=O)(=O)N1CCC(N2CCN(c3ccccc3)CC2)CC1` was 68% (active). The value for `O=[N+]([O-])c1ccc(N2CCN(CC(O)COc3ccccc3)CC2)cc1` (centres undefined) was -0.607%; that for `CCc1nnc(SCc2c(F)cccc2Cl)c2cc3sccc3n12` was 0.47%; that for `OC(COc1ccc2c(c1)CCC2)CN1CCN(c2cccc(Cl)c2)CC1` (centres undefined) was 55.1% (active). For `COc1cc(OC)c(N(C)C(=O)c2cc3c(=O)oc4ccccc4c3s2)cc1Cl`, the activation is 0.129%.

Consider `CCOc1ccccc1N1CCN(C(=O)COc2ccc3c(C)cc(=O)oc3c2)CC1`, for which the activation was -0.577%. The value for `CNCC(O)c1ccc(O)c(O)c1` (centres undefined) was 64.9% (active). Then `CCC(=O)Nc1cccc(C(=O)OCc2cc(=O)n3nc(CC)sc3n2)c1`, with 3.26%. Consider `CCCN(CCC)CCNC(=O)Cn1cnc2sc(C)c(S(=O)(=O)N3CCC(C)CC3)c2c1=O`, for which the activation is 0.0784%. `O=C(C(Cl)Cl)N1CCN(c2ccccn2)CC1`: the activation was 4.39%. The value for `COc1ccc(OC)c(C(=O)c2coc3ccc(O)c(CN4CCOCC4)c23)c1` was 0.863%. `CCc1ccc2oc(-c3ccc(NC(=O)c4cc5ccccc5o4)cc3)nc2c1`: the activation is 0.271%. As to `COc1ccc2oc(=O)cc(CN3CCOCC3)c2c1`, the activation was 0.172%. Then `COc1cc(C(CC(=O)NCCC(C)C)N2Cc3ccccc3C2=O)cc(OC)c1OC` (centres undefined), with 2.01%. The value for `COc1cc(C(CCN2CCN(c3ccccc3)CC2)c2c(OC)cc(OC)c3ccc(=O)oc23)cc(OC)c1OC` (centres undefined) was 25.6%. Then `OC(COCc1ccco1)CN1CCN(c2ccccc2)CC1` (centres undefined), with 85.6% (active); and `O=C(c1cc2ccccc2o1)N1CCN(Cc2ccccc2)CC1`, with 0.213%. With `CCC1(c2ccccc2)NC(=O)N(CC(=O)c2ccc3c(c2)OCO3)C1=O` (centres undefined), the activation was 0.171%. As to `CCCN(CCC)C(=O)C1CCCN(c2ncnc3c2nc2n3CCCCC2)C1` (centres undefined), the activation is 0.0903%. The value for `Cc1ccc(CN2CCN(/N=C/c3ccco3)CC2)c(C)c1` was 0.881%.

The values above are taken from PubChem BioAssay AID485358 (National Center for Advancing Translational Sciences (NCATS), 2010).
